Measured values as given in the supplement of paper PMC6555819.

system: THRa:RXRa (NR concentration 90 nM, RXRa partner concentration 90 nM); experiment: PBM binding z-score (relative to random genomic background probes); higher = stronger binding; sequences stand for … in GC…GCGATTGACAGCGTAGAATGAAGG
In short: (§1)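 Binding buffer was PBS pH 7.4 with 2% milk, 0.02% Triton X-100, 1 mM DTT, 0.2 mg/mL BSA and 0.4 mg/ml salmon testes DNA. In it, ligand-free nuclear receptor dimers were incubated 1 h on custom Agilent 4×180K protein-binding microarrays carrying double-stranded probes. Antibodies against each partner (one per run) detected binding, and z-scores were calculated against random background probes after regression normalization of scanned fluorescence.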

Sequence | PBM binding z-score
TAGCCTAGGGCATGCGGGCCAGTATAGTGTCGGC | -0.465
TCTTGTAGAGCAAAGGTTAAGAAAGCCGAAGCCT | 1.06
CCGACTGGGGCAAGGTTACCTTAACGCACAGCCA | 2.07
CCAGACAGGTGAGAAGGTCACTCAGCCTCGATTA | 2.46
CCTACTGGGCCCTTCAGAGGTCATTGATCATATG | 2.94
CCTGGTAGGTCATGGTCAGCTAATCTACAGTATG | 2.22
CCTTACGGGACACTGACAGGTTATAGCATTTGGA | 0.178
TCGAGTAGGTTACCAATGGGGCATTCACCTTTCT | 0.504
ACTTACGGGTCAACGAGGTTATTGCACGCGTATA | 4.05

system: THRa homodimer (NR concentration 90 nM); experiment: as above
In short: as §1

Sequence | PBM binding z-score
TCTCGGAGGACATGAAGGTCAGAGCTTTCCAGAG | 0.338
GGAACCAGGGCAAAGTTGATAGCATCTGTCGACG | 0.549
CGTCCAAGGTCAATGCTAGGTCAGTGAAAGCATT | 2.74
CAAACTACGTCACCGGAAGGTCAAAGTCCGCATG | 1.47
TCTAGCAGGCCAGATGGTCACTCAAGAGGTACGG | -0.77
AGAATGAGGTTACCAAAGATCAGGGCAACGCTTG | 1.2
GCTCGGAGGACAAGGTCAGAGCCTTGTCCGTAGA | 1.01
GCTACTGGGGCAAAGCAGGTTACCATAAGGTTGG | 0.258
TCTATTAGTTGACGGGCAACCGACGAGTCCGTTT | -0.348
TCACACAGGTGAAGGTAACTCAGGTACGCAGTCG | 0.16
TCATATAGGTAAAAGGAGAAAGTCGGTGTGGTAA | -0.722
ATCTCTAGGGAAAAGTTCAGTGAATCCCGAGGAT | -0.457
CGTCCACGGTCAAGGTCAGTGAAAGAGACTCGAA | 1.64
CCTCCAAGGTCAATGCTAGGTCAGTGAAAGCATT | 2.91
CCAGACAGGTGAGAAGGTAACACAGCCTCGATTA | 0.195
TAGCCTAGGTCAAGGGCCAGTATACCACGCGAAC | 0.832
CCTAGTTGGTCAGAAGGTCACACACCGGATATGA | 1.59
CGTCAAAATTCAACTAAGGTAACGTAAAGCACGC | 1.75
ATCTCTAGGTAAAGTTCAGTGATAGATCGATAGA | 0.236
TCTTGTAAATCAGCAGGTTAAGAAAGCTGGCCAA | -0.393

Sequence | PBM binding z-score
ATACCAAGGTGACCGTGAGGTCGTTGATACTAAC | 3.08
CTACCCAGGTGAACAAGGTCGTTGATTACTATTC | 1.87
AGAAGGAGGTTATACGTAGATCAGGGAAGAAAGT | 0.665
CCTACTGGGCCACGCAAGGTCATTGATTCAGTGA | 2.64
GTACCAAGGTGAATAGGTTGTTGATGAGTAGGCG | 0.782
TCATATAGGTAATACAGGTGAAAGCCGGCATCTA | 0.273
CCGACTGGGGCATAAGGTCACCATAAGCCAGCCC | 4.71
TGAATGAGGTTCAAGATCAGGGAACGTGGCGTCG | -0.612
CGTCAAAGTTCAACTAAGGAAACGTAAAGCACGC | 0.0826
AGAACGAGGGCACGCTGATTTGATAGCAGAGTAG | -0.138
CGTCAAAGTTCAAGGTAACGTACCAGAAAGCAGC | 1.39
TAGCCTAGGGCATGCGGGCCAGTATAGTGTCGGC | -1.1
TCTTGTAGAGCAAAGGTTAAGAAAGCCGAAGCCT | -1.14
CCGACTGGGGCAAGGTTACCTTAACGCACAGCCA | 1.66
CCAGACAGGTGAGAAGGTCACTCAGCCTCGATTA | 0.916
CCTACTGGGCCCTTCAGAGGTCATTGATCATATG | 1.18
CCTGGTAGGTCATGGTCAGCTAATCTACAGTATG | 0.615
CCTTACGGGACACTGACAGGTTATAGCATTTGGA | 0.0512
TCGAGTAGGTTACCAATGGGGCATTCACCTTTCT | -0.317
ACTTACGGGTCAACGAGGTTATTGCACGCGTATA | 1.2
